± gives the standard deviation of the averaged measurements.
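Also: TDF denotes transformed human dermal fibroblasts of mesenchymal origin.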

For the first test, the system named is HCC1569. Nature of the test: cell number relative to DMSO (% of DMSO); higher = more cells (less growth inhibition / toxicity). The settings on record: concentration: 10 µM; 24 h. The gist of the method: (§1)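 After 24 h at 37 °C with compounds at 10 µM, in triplicate, HCC1569 and TDF cells were fixed with 3.7% formaldehyde. Immunostaining used a rabbit anti-H1.0 antibody and an AlexaFluor 647 secondary, with DAPI, and six fields per well were imaged at ×10. H1.0 nuclear intensity or cell number is presented as percent of the plate control, from the median of replicates, with HCC1569 values smoothed for positional effects.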
Turning to `CC1(NC2=NS(=O)(=O)c3sc(Cl)cc3N2)CC1`, the cell number came to 101.
As for `NCCCC(O)(P(=O)([O-])O)P(=O)(O)O` [Alendronate], the cell number was 106.
As to `CNCCC(Oc1ccc(C(F)(F)F)cc1)c1ccccc1.Cl` (stereo not drawn) [S-(+)-Fluoxetine hydrochloride], the cell number turned out to be 91.2.
As for `Clc1ccc(C(Cn2ccnc2)OCc2csc3c(Cl)cccc23)c(Cl)c1.O=[N+]([O-])O` (stereo not given), the cell number was 88.9.
Consider `Cc1ccc([N+](=O)[O-])cc1S(=O)(=O)N(C)N=Cc1cnc2ccc(Br)cn12`, for which the cell number came out at 52.
Turning to `COc1ccc2cc(C(C)C(=O)O)ccc2c1` (stereo not given) [Naproxen], the cell number was 99.9.
`Nc1sc2c(c1C(=O)c1ccc(Cl)cc1)CCCC2` showed a cell number of 102.
In turn, `CCCCNc1ccc(C(=O)OCCN(C)C)cc1.Cl` [Tetracaine hydrochloride] gave a cell number of 100.
Still for that read-out and setting: the value for `CN1C2CCCC1CC(NC(=O)c1nn(C)c3ccccc13)C2` (stereo not given) [Granisetron] was 93.7; that for `CC(C)(C)c1ccc(C(O)CCCN2CCC(C(O)(c3ccccc3)c3ccccc3)CC2)cc1` (stereo not given) [Terfenadine] was 92.7 ± 3.6; that for `CCN(Cc1ccncc1)C(=O)C(CO)c1ccccc1` (stereo not given) [Tropicamide] was 104 ± 5.5.
Still for that read-out and setting: the value for `Cl.c1ccc(CN2CCC3(CCCc4ccccc43)CC2)cc1` [L-687,384 hydrochloride] was 103.
As for `CC(C)(C)n1nc(-c2ccc(Cl)cc2)c2c(N)ncnc21`, the cell number came to 67.2.
Regarding `CCCCCCCCCCCCCCCC(=O)OCC(COP(=O)(O)O)OC(=O)CCCCCCCCCCCCCCC` (stereo not given) [Dipalmitoylphosphatidic acid], the cell number came to 94.8.
With `CN(C)CCC(c1ccc(Cl)cc1)c1ccccn1.O=C(O)C=CC(=O)O` (single isomer, unassigned; (+)) [(+)-Chlorpheniramine maleate], the cell number turned out to be 104.

The test system of a further test is TDF. The description is as above. The settings on record: concentration: 10 µM; 24 h. The gist of the method:
as §1
In turn, `C[Se]CCC(N)C(=O)O` (stereo not given) [Selenomethionine] displayed a cell number of 94.
Consider `Cc1c(C)c2c(c(C)c1O)CCC(C)(C(=O)O)O2` (stereo not given) [Trolox], for which the cell number was determined as 101.
In turn, `COc1ccc(C=Cc2cc(OC)cc(=O)o2)cc1` [Yangonin] displayed a cell number of 80.2.
`CC(C)NCC(O)COc1ccc(CCOCC2CC2)cc1.Cl` (stereo not given) [Betaxolol hydrochloride] returned a cell number of 122.
Take `CC1(C)CC=C(c2cnc3ccccc3c2)c2cc(C(=O)Nc3ccc(C(=O)O)cc3)ccc21`: the cell number is 99.3.
As to `CNCCC(Oc1ccc(C(F)(F)F)cc1)c1ccccc1` (stereo not given) [Fluoxetine], the cell number stood at 94.1.
`Cc1ccc(S(=O)(=O)NC(=O)NN2CCCCCC2)cc1` [Tolazamide] showed a cell number of 111.1 ± 0.38.
As to `CC(CCc1ccc(O)cc1)NCCc1ccc(O)c(O)c1.Cl` (stereo not given) [Dobutamine hydrochloride], the cell number turned out to be 95.7.
Regarding `COc1ccnc(CS(=O)c2nc3ccc(OC(F)F)cc3[nH]2)c1OC` (stereo not given) [Pantoprazole], the cell number is 105.
`COc1cccc(/C=N/CC/N=C/c2cccc(OC)c2[O-])c1[O-].[Cl-].[Mn+2]`: the cell number came to 98.1.
`O=C(CCNNC(=O)c1ccncc1)NCc1ccccc1` [Nialamide] registered a cell number of 103 ± 2.9.
On to `CN(Cc1ccc(C(C)(C)C)cc1)Cc1cccc2ccccc12` [Butenafine], for which the cell number is 92.9.
In turn, `O=Nc1ccc2oc(=O)ccc2c1` [6-Nitroso-1,2-benzopyrone] registered a cell number of 103.
The compound `CN(C)c1ccc(C2Nc3ccc4ccccc4c3C3=C2C(=O)CC(C)(C)C3)cc1Br` (stereo not given) showed a cell number of 79.3.
Same read-out and setting: for `Cc1scc2c1N(C(=O)CN1CCN(C)CC1)c1ccccc1NC2=O.Cl.Cl` [Telenzepine.2HCl] the value was 99.1; for `CC1C(=O)N=C2Nc3cccc(Cl)c3CN21` (stereo not given) [Quazinone], 106.
As for `CC(=O)c1ccc(NC2=C(Cl)C(=O)c3ccccc3C2=O)cc1` [2-(4-acetylanilino)-3-chloronaphthoquinone], the cell number amounted to 8.89.
As to `N#Cc1cc2nc([O-])c([O-])nc2cc1[N+](=O)[O-].[Na+].[Na+]` [CNQX disodium], the cell number was determined as 101.
Same read-out and setting: the value for `Cl.O=C(CCCN1CCC(O)(c2cccc(C(F)(F)F)c2)CC1)c1ccc(F)cc1` [Trifluperidol hydrochloride] was 111.
In turn, `CCCC(=O)NCCc1c2n(c3ccc(OC)cc13)CCCc1ccccc1-2` displayed a cell number of 109.
For `O=C(C=CC=Cc1ccc2c(c1)OCO2)N1CCCCC1` [Piperine], the cell number is 97.
Take `CN(C)c1ccc(O)c2c1CC1CC3C(N(C)C)C(=O)C(C(N)=O)=C(O)C3(O)C(=O)C1=C2O` (stereo not given) [Minocycline]: the cell number was determined as 101.
The compound `COc1cc2c(c(OC)c1OC)-c1ccc(OC)c(=O)cc1C(NC=O)CC2` (stereo not given) [N-Formyl-Deacetylcolchicine] yielded a cell number of 92.9.
On the same count and under the same terms, for `CCCCC=CCCCCCCCC(=O)O` [9(Z)-Tetradecenoic acid] the value was 105; for `CC(C)CC(NC(=O)C(Cc1c[nH]c2ccccc12)NC(=O)C(Cc1ccc(O)cc1)NC(=O)C(CO)NC(=O)C(Cc1c[nH]c2ccccc12)NC(=O)C(Cc1cnc[nH]1)NC(=O)C1CCC(=O)N1)C(=O)NC(CCCN=C(N)N)C(=O)N1CCCC1C(=O)NCC(N)=O` (stereo not given) [Triptorelin], 89.6.
With `CC1(NC2=NS(=O)(=O)c3sc(Cl)cc3N2)CC1`, the cell number turned out to be 90.6.
The compound `NCCCC(O)(P(=O)([O-])O)P(=O)(O)O` [Alendronate] returned a cell number of 102.
In turn, `CNCCC(Oc1ccc(C(F)(F)F)cc1)c1ccccc1.Cl` (stereo not drawn) [S-(+)-Fluoxetine hydrochloride] returned a cell number of 93.3.
On to `Clc1ccc(C(Cn2ccnc2)OCc2csc3c(Cl)cccc23)c(Cl)c1.O=[N+]([O-])O` (stereo not given), for which the cell number was determined as 100.
Consider `Cc1ccc([N+](=O)[O-])cc1S(=O)(=O)N(C)N=Cc1cnc2ccc(Br)cn12`, for which the cell number came to 11.6.
Compound `COc1ccc2cc(C(C)C(=O)O)ccc2c1` (stereo not given) [Naproxen] gave a cell number of 83.8.
With `Nc1sc2c(c1C(=O)c1ccc(Cl)cc1)CCCC2`, the cell number was found to be 96.8.
Consider `CCCCNc1ccc(C(=O)OCCN(C)C)cc1.Cl` [Tetracaine hydrochloride], for which the cell number is 101.
`CN1C2CCCC1CC(NC(=O)c1nn(C)c3ccccc13)C2` (stereo not given) [Granisetron] yielded a cell number of 93.9.
In the case of `CC(C)(C)c1ccc(C(O)CCCN2CCC(C(O)(c3ccccc3)c3ccccc3)CC2)cc1` (stereo not given) [Terfenadine], the cell number came out at 97.9 ± 12.
`CCN(Cc1ccncc1)C(=O)C(CO)c1ccccc1` (stereo not given) [Tropicamide] returned a cell number of 105 ± 8.1.
`Cl.c1ccc(CN2CCC3(CCCc4ccccc43)CC2)cc1` [L-687,384 hydrochloride] registered a cell number of 96.
The same measure, in the same setting: for `CC(C)(C)n1nc(-c2ccc(Cl)cc2)c2c(N)ncnc21` the value was 107.
For `CCCCCCCCCCCCCCCC(=O)OCC(COP(=O)(O)O)OC(=O)CCCCCCCCCCCCCCC` (stereo not given) [Dipalmitoylphosphatidic acid], the cell number stood at 107.
`CN(C)CCC(c1ccc(Cl)cc1)c1ccccn1.O=C(O)C=CC(=O)O` (single isomer, unassigned; (+)) [(+)-Chlorpheniramine maleate] displayed a cell number of 104.
